Measured values reported in PubChem BioAssay (NCI).
Where “and” joins values, the source holds several entries; their conditions need not be identical. Identical values can stand only once. About 83,000 compounds went through this panel and 20% of them were active in at least one assay; those are over-represented in the sample as a whole.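 A percent growth of 40 corresponds to 60% growth inhibition; 0 means no net growth; -100 means all cells died. Active threshold: below 10.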 Calls of active or inactive are those of the source.

System: RXF 393 renal
Assay: NCI-60 one-dose screen, 48 h (100 = growth as untreated, 0 = no growth, -100 = all killed)
Details: 10 µM unless noted

Row | Compound | growth
1 | O=C(CSc1nc2ccccc2c(=O)[nH]1)Nc1ccccc1C(=O)O | 99.4% (inactive)
2 | Cn1cc(-c2cc(N)n3nc(-c4c[nH]c5ccccc45)cc3n2)c2ccccc21 | -72.5% (active)
3 | Cc1cccc(/C=C/c2ccc(NC(=S)NCCCCN(C)C)cc2)c1 | -91.8% (active)
4 | Cc1ccc(N=Nc2c(N)nn3c(-c4cc5ccccc5oc4=O)ccnc23)cc1 | 7.4% (active)
5 | O=C(Nc1nc2ccccc2s1)Nc1ccccc1Cl | 73.8% (inactive)
6 | COc1ccc(NC(=O)CSc2nnc(-c3ccc(-c4nc5ccc(Cl)cc5[nH]4)cc3)o2)cc1 | -37% (active)
7 | O=C1Nc2cc(-c3ccc(NS(=O)(=O)c4ccc(C(F)(F)F)cc4)cc3)ccc2/C1=C/c1ccc[nH]1 | 25% (inactive)
8 | COc1ccc(Nc2nnc(-c3c[nH]c4ccccc34)o2)cc1 | 104% (inactive)
9 | Cn1cc(-c2cc(N)n3nc(-c4c[nH]c5ccc(F)cc45)cc3n2)c2cccnc21 | -81.2% (active)
10 | O=C(NN1C(=O)/C(=C/C=C/c2ccc([N+](=O)[O-])o2)SC1=S)c1ccc([N+](=O)[O-])cc1 | -88.6% (active)
11 | CN1C(=O)/C(=C/c2ccco2)S/C1=N/c1nccs1 | 111% (inactive)
12 | N#C/C(=C/c1ccc([N+](=O)[O-])cc1)c1nnc(NC(=O)c2ccc(-n3c(=O)[nH]c4ccccc4c3=O)cc2)s1 | 87.9% (inactive)
13 | O=C(CSc1nnc(-c2ccc(-c3nc4ccc(Cl)cc4[nH]3)cc2)o1)Nc1ccccc1 | -40.6% (active)
14 | Cc1cccc(NCC(=O)N2CCN(c3ncnc4c3cnn4-c3ccccc3)CC2)c1 | 76.3% (inactive)
15 | O=C(N/N=C/c1ccc(Br)o1)c1[nH]c2ccc(Br)cc2c1-c1ccccc1 | -43.2% (active)
16 | CCCCCCCCc1ccc(C(=O)Nc2ccc(C)c(OP(=O)(O)O)c2)cc1 | 113% (inactive)
17 | Cn1cc(-c2cc3nc(-c4cn(C)c5ncc(Br)cc45)cc(N)n3n2)c2cc(F)ccc21 | -39.8% (active)
18 | O=C1Nc2ccccc2/C1=C/C(=O)c1cc2ccccc2oc1=O | 91.4% (inactive)
19 | c1n[nH]cc1-c1nc2ccc3cn[nH]c3c2c2c1CCCC2 | 44.8% (inactive)

Row | Compound | growth
20 | CN1C(=O)C(O)(CC(=O)c2cc3ccccc3oc2=O)c2ccccc21 (stereo unspecified) | 122% (inactive)
21 | O=C(CCl)Nc1ccc(C(=O)/C=C/c2cc3ccccc3nc2Cl)cc1 | -85.3% (active) and 36.2% (inactive)
22 | Cc1cc(C2(c3cc(C)c(OCC(O)CNc4c(C)n(C)n(-c5ccccc5)c4=O)cc3C(C)C)OC(=O)c3ccccc32)c(C(C)C)cc1OCC(O)CNc1c(C)n(C)n(-c2ccccc2)c1=O (stereo unspecified) | 1.98% (active)
23 | Cn1cc(-c2cc(N)n3nc(-c4c[nH]c5ccccc45)cc3n2)c2cc(Br)ccc21 | -80.6% (active)
24 | CCC(=O)c1c2c(c3ccc4c5ccccc5ccc4n13)C(=O)c1ccccc1C2=O | 109% (inactive)
25 | CS(=O)(=O)Nc1cc(-c2ccc3ncnc(Nc4ccc(OCc5cccnc5)c(Cl)c4)c3c2)cnc1Cl | 0.962% (active)
26 | Cn1cc(-c2cc(N)n3nc(-c4c[nH]c5ccccc45)cc3n2)c2cc(Cl)ccc21 | -84.7% (active)
27 | COc1ccc(N=Nc2c(N)nn3c(N)c(C#N)c(-c4ccc(C)cc4)nc23)cc1 | 65.1% (inactive)
28 | COc1ccc(C(=O)/C=C/c2ccc3c(c2)OCCO3)cc1S(N)(=O)=O | 88.5% (inactive)
29 | CCCCC[C@@H]1C/C=C(\C)[C@@H](O)C(C)(C)C(=O)[C@@H](C)/C=C(\C)[C@@H]2C[C@H](O)C[C@](O)(CC(=O)O1)O2 | 68% (inactive)
30 | CC(C)(C)c1ccc(OCc2nc3ccccc3n2-c2cccc(N)c2)cc1 | 75.3% (inactive) and 90.7% (inactive)
31 | O=C1/C(=C/c2cnc(-c3ccccc3)s2)SC(=S)N1Cc1ccc2c(c1)OCO2 | 10.5% (inactive)
32 | COc1ccc(NC2=C(I)C(=O)C(C)=C(C)C2=O)cc1 | 58.6% (inactive)
33 | COc1ccc(-c2nnc3c(/C=C/c4ccc(Br)cc4)nc4ccccc4n23)cc1 | -2.19% (active)
34 | C[C@H]1[C@@H](CC(=O)N[C@@H](Cc2coc3ccccc23)B(O)O)O[C@@H]2OC3(C)CC[C@H]4[C@H](C)CC[C@@H]1[C@@]24O3 | -59% (active)
35 | O=C(NNC(=S)NC(=O)c1ccccc1)c1ccc(OCc2nc3ccc(Cl)cc3[nH]2)cc1 | -56.7% (active)
36 | CC1=C(C)C(=O)C(NCCN2CCOCC2)=C(Br)C1=O | 122% (inactive)
37 | N#Cc1ccc(C(=O)NNC(=O)CSc2nc3sc4c(c3c(=O)n2-c2ccc(Cl)cc2)CCCC4)cc1 | 47.5% (inactive)
38 | CCCCCCCOc1ccc(S(=O)(=O)Nc2ccc(C)c(F)c2C(=O)O)cc1 | 114% (inactive)

System: SF-268 CNS
Assay: as above
Details: 10 µM unless noted

Row | Compound | growth
39 | O=C(CSc1nc2ccccc2c(=O)[nH]1)Nc1ccccc1C(=O)O | 94.1% (inactive)
40 | Cn1cc(-c2cc(N)n3nc(-c4c[nH]c5ccccc45)cc3n2)c2ccccc21 | -51.3% (active)
41 | Cc1cccc(/C=C/c2ccc(NC(=S)NCCCCN(C)C)cc2)c1 | -52.4% (active)
42 | Cc1ccc(N=Nc2c(N)nn3c(-c4cc5ccccc5oc4=O)ccnc23)cc1 | 56.8% (inactive)
43 | O=C(Nc1nc2ccccc2s1)Nc1ccccc1Cl | 77.3% (inactive)
44 | COc1ccc(NC(=O)CSc2nnc(-c3ccc(-c4nc5ccc(Cl)cc5[nH]4)cc3)o2)cc1 | 45.4% (inactive)
45 | O=C1Nc2cc(-c3ccc(NS(=O)(=O)c4ccc(C(F)(F)F)cc4)cc3)ccc2/C1=C/c1ccc[nH]1 | 55.5% (inactive)
46 | COc1ccc(Nc2nnc(-c3c[nH]c4ccccc34)o2)cc1 | 71.9% (inactive)
47 | Cn1cc(-c2cc(N)n3nc(-c4c[nH]c5ccc(F)cc45)cc3n2)c2cccnc21 | -27% (active)
48 | O=C(NN1C(=O)/C(=C/C=C/c2ccc([N+](=O)[O-])o2)SC1=S)c1ccc([N+](=O)[O-])cc1 | -82.3% (active)
49 | CN1C(=O)/C(=C/c2ccco2)S/C1=N/c1nccs1 | 107% (inactive)
50 | N#C/C(=C/c1ccc([N+](=O)[O-])cc1)c1nnc(NC(=O)c2ccc(-n3c(=O)[nH]c4ccccc4c3=O)cc2)s1 | 110% (inactive)
51 | O=C(CSc1nnc(-c2ccc(-c3nc4ccc(Cl)cc4[nH]3)cc2)o1)Nc1ccccc1 | 49.1% (inactive)
52 | Cc1cccc(NCC(=O)N2CCN(c3ncnc4c3cnn4-c3ccccc3)CC2)c1 | 73.3% (inactive)
53 | O=C(N/N=C/c1ccc(Br)o1)c1[nH]c2ccc(Br)cc2c1-c1ccccc1 | -12.2% (active)
54 | CCCCCCCCc1ccc(C(=O)Nc2ccc(C)c(OP(=O)(O)O)c2)cc1 | 83.1% (inactive)
55 | Cn1cc(-c2cc3nc(-c4cn(C)c5ncc(Br)cc45)cc(N)n3n2)c2cc(F)ccc21 | 57.6% (inactive)
56 | O=C1Nc2ccccc2/C1=C/C(=O)c1cc2ccccc2oc1=O | 105% (inactive)
57 | c1n[nH]cc1-c1nc2ccc3cn[nH]c3c2c2c1CCCC2 | 94.1% (inactive)

Row | Compound | growth
58 | CN1C(=O)C(O)(CC(=O)c2cc3ccccc3oc2=O)c2ccccc21 (stereo unspecified) | 98.8% (inactive)
59 | O=C(CCl)Nc1ccc(C(=O)/C=C/c2cc3ccccc3nc2Cl)cc1 | -15.5% (active) and 29.3% (inactive)
60 | Cc1cc(C2(c3cc(C)c(OCC(O)CNc4c(C)n(C)n(-c5ccccc5)c4=O)cc3C(C)C)OC(=O)c3ccccc32)c(C(C)C)cc1OCC(O)CNc1c(C)n(C)n(-c2ccccc2)c1=O (stereo unspecified) | 32.6% (inactive)
61 | Cn1cc(-c2cc(N)n3nc(-c4c[nH]c5ccccc45)cc3n2)c2cc(Br)ccc21 | -39.8% (active)
62 | CCC(=O)c1c2c(c3ccc4c5ccccc5ccc4n13)C(=O)c1ccccc1C2=O | 95.4% (inactive)
63 | CS(=O)(=O)Nc1cc(-c2ccc3ncnc(Nc4ccc(OCc5cccnc5)c(Cl)c4)c3c2)cnc1Cl | 14.6% (inactive)
64 | Cn1cc(-c2cc(N)n3nc(-c4c[nH]c5ccccc45)cc3n2)c2cc(Cl)ccc21 | -46.3% (active)
65 | COc1ccc(N=Nc2c(N)nn3c(N)c(C#N)c(-c4ccc(C)cc4)nc23)cc1 | 67.5% (inactive)
66 | COc1ccc(C(=O)/C=C/c2ccc3c(c2)OCCO3)cc1S(N)(=O)=O | 111% (inactive)
67 | CCCCC[C@@H]1C/C=C(\C)[C@@H](O)C(C)(C)C(=O)[C@@H](C)/C=C(\C)[C@@H]2C[C@H](O)C[C@](O)(CC(=O)O1)O2 | 43.1% (inactive)
68 | CC(C)(C)c1ccc(OCc2nc3ccccc3n2-c2cccc(N)c2)cc1 | 74.4% (inactive) and 112% (inactive)
69 | O=C1/C(=C/c2cnc(-c3ccccc3)s2)SC(=S)N1Cc1ccc2c(c1)OCO2 | 44.6% (inactive)
70 | COc1ccc(NC2=C(I)C(=O)C(C)=C(C)C2=O)cc1 | 45.3% (inactive)
71 | COc1ccc(-c2nnc3c(/C=C/c4ccc(Br)cc4)nc4ccccc4n23)cc1 | 87.4% (inactive)
72 | C[C@H]1[C@@H](CC(=O)N[C@@H](Cc2coc3ccccc23)B(O)O)O[C@@H]2OC3(C)CC[C@H]4[C@H](C)CC[C@@H]1[C@@]24O3 | 17.5% (inactive)
73 | O=C(NNC(=S)NC(=O)c1ccccc1)c1ccc(OCc2nc3ccc(Cl)cc3[nH]2)cc1 | -2.2% (active)
74 | CC1=C(C)C(=O)C(NCCN2CCOCC2)=C(Br)C1=O | 63.7% (inactive)
75 | N#Cc1ccc(C(=O)NNC(=O)CSc2nc3sc4c(c3c(=O)n2-c2ccc(Cl)cc2)CCCC4)cc1 | 92.7% (inactive)
76 | CCCCCCCOc1ccc(S(=O)(=O)Nc2ccc(C)c(F)c2C(=O)O)cc1 | 101% (inactive)
